Reference: the supplement of paper PMC11732987, “Enantioselective OTUD7B fragment discovery through chemoproteomics screening and high-throughput optimisation” (Communications Chemistry, 2025)

Assays:
Experiment in all cases: log2 ratio of Biotin-Ahx-Ub-VS probe labelling (fragment/DMSO); higher = less target engagement (more negative = stronger competition), active = hit call of the paper (q ≤ 0.05, log2 ratio ≤ -1)
Conditions in all cases: compound concentration: 200 uM; treatment time: 3 h
USP34 = USP34 (UniProt Q70CQ2)
How it was run: (§1)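 Each value is an average log2 ratio of fragment to vehicle, tested by unpaired t-test. The underlying Spectronaut label-free quantities were global-median-normalised, and only proteins with ≥2 unique peptides were included. Triplicate HEK293T lysate samples (495 µg) were exposed to fragment at 200 µM or vehicle for 3 h, then to Biotin-Ahx-Ub-VS at 0.5 µM final for 1 h, before NeutrAvidin enrichment of labelled DUBs, LysC and trypsin digestion, and diaPASEF LC-MS/MS.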

USP36 = target: T1, USP36 (UniProt Q9P275)
T1 sequence (whole entry): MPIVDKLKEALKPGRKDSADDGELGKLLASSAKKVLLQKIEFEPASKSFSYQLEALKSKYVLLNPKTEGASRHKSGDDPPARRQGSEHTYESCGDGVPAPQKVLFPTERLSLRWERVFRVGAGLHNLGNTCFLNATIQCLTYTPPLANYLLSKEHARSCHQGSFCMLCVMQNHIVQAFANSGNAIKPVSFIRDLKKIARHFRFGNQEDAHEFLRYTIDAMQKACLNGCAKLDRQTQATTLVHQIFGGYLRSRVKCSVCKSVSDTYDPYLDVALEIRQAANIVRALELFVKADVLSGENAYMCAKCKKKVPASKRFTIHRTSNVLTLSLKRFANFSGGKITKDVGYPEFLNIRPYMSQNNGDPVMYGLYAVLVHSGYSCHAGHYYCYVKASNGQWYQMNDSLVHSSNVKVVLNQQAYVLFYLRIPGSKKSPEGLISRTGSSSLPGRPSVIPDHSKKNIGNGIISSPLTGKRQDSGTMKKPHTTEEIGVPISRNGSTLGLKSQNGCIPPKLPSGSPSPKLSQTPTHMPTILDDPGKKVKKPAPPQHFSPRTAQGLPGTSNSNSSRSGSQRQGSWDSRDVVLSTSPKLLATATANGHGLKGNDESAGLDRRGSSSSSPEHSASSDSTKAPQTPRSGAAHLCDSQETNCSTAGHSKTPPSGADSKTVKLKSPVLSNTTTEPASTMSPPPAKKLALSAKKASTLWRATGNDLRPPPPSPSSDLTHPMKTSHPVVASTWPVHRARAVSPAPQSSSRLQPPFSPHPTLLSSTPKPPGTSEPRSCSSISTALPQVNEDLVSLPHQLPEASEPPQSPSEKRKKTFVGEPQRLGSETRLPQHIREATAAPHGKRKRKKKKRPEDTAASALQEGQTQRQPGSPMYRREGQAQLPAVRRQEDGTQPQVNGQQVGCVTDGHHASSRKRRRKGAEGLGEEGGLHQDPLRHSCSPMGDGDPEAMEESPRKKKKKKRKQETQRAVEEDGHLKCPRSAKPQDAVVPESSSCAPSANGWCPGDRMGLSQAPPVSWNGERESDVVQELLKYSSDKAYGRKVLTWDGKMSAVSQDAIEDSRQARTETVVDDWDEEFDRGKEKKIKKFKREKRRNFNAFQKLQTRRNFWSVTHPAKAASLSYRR
How it was run: as §1

USP38 = target: T2, USP38 (UniProt Q8NB14)
T2 sequence (whole entry): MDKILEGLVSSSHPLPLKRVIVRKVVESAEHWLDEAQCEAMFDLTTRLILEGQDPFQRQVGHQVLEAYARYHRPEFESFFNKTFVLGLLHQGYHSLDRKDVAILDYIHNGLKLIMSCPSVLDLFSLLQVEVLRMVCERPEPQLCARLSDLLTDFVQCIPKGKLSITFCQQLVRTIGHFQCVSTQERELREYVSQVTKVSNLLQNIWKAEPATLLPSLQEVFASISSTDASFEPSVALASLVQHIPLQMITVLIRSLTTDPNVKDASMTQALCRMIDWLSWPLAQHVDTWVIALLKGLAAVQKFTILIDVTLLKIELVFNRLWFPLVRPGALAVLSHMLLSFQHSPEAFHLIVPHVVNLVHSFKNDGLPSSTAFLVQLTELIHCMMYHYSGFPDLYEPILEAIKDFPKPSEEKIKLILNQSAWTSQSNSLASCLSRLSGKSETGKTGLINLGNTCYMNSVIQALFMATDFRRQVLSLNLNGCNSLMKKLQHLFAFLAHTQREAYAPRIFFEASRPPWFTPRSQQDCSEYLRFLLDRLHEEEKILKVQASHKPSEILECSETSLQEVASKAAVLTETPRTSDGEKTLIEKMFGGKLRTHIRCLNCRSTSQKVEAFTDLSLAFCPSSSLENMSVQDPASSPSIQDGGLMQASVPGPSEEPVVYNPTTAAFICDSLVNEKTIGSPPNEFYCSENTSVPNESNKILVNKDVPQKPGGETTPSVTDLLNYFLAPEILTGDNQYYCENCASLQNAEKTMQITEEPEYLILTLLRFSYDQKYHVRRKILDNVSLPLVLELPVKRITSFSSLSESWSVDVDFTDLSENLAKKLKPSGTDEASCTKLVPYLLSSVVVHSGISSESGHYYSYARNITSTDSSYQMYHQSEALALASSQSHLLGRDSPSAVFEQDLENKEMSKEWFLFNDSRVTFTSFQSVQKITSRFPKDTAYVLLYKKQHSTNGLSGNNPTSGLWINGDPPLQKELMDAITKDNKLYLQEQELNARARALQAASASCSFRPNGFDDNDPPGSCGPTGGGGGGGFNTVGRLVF
How it was run: as §1

USP39 = target: T3, USP39 (UniProt Q53GS9)
T3 sequence (whole entry): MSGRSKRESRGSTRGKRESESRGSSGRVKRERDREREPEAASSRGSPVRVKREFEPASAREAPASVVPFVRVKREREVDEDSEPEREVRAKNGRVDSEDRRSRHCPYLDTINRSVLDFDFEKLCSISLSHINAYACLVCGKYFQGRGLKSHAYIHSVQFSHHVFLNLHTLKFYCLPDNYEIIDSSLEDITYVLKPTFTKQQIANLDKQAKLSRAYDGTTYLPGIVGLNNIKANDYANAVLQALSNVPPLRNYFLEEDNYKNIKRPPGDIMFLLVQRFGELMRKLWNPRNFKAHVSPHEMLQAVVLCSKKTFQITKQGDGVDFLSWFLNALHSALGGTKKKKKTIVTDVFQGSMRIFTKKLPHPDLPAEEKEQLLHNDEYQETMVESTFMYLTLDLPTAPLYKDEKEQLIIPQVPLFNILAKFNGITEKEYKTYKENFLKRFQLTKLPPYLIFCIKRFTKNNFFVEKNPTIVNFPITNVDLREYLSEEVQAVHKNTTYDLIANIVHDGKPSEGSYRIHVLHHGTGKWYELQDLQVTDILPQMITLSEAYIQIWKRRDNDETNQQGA
How it was run: as §1

USP4 = target: T4, USP4 (UniProt Q13107)
T4 sequence (whole entry): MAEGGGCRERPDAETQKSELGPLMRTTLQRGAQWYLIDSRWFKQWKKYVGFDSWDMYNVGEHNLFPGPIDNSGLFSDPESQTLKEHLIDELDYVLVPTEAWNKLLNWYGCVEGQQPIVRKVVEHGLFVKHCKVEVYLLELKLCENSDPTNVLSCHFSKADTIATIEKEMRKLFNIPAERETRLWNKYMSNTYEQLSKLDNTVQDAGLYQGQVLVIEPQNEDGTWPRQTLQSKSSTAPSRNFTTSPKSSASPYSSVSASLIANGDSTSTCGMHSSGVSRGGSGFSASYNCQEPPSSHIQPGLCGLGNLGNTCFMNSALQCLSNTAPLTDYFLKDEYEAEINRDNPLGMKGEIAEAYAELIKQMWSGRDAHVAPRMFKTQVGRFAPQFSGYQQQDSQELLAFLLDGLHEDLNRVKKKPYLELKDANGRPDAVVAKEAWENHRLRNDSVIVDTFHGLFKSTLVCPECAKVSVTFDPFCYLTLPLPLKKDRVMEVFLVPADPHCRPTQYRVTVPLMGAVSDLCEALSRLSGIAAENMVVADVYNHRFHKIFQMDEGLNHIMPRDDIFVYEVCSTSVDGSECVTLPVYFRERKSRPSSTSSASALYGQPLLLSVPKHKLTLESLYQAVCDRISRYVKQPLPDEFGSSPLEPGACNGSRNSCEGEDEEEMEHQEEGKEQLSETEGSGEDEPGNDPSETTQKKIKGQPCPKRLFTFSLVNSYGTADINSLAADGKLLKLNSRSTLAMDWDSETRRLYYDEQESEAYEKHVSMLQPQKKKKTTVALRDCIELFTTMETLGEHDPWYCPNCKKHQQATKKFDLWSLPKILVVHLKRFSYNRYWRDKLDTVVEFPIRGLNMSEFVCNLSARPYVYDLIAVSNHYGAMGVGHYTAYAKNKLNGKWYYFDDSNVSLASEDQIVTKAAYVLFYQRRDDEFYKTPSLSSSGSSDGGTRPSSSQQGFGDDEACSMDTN
How it was run: as §1

Measured: log2 ratio of Biotin-Ahx-Ub-VS probe labelling

Chain of USP34 (Q70CQ2 whole entry, the tested form may be a part): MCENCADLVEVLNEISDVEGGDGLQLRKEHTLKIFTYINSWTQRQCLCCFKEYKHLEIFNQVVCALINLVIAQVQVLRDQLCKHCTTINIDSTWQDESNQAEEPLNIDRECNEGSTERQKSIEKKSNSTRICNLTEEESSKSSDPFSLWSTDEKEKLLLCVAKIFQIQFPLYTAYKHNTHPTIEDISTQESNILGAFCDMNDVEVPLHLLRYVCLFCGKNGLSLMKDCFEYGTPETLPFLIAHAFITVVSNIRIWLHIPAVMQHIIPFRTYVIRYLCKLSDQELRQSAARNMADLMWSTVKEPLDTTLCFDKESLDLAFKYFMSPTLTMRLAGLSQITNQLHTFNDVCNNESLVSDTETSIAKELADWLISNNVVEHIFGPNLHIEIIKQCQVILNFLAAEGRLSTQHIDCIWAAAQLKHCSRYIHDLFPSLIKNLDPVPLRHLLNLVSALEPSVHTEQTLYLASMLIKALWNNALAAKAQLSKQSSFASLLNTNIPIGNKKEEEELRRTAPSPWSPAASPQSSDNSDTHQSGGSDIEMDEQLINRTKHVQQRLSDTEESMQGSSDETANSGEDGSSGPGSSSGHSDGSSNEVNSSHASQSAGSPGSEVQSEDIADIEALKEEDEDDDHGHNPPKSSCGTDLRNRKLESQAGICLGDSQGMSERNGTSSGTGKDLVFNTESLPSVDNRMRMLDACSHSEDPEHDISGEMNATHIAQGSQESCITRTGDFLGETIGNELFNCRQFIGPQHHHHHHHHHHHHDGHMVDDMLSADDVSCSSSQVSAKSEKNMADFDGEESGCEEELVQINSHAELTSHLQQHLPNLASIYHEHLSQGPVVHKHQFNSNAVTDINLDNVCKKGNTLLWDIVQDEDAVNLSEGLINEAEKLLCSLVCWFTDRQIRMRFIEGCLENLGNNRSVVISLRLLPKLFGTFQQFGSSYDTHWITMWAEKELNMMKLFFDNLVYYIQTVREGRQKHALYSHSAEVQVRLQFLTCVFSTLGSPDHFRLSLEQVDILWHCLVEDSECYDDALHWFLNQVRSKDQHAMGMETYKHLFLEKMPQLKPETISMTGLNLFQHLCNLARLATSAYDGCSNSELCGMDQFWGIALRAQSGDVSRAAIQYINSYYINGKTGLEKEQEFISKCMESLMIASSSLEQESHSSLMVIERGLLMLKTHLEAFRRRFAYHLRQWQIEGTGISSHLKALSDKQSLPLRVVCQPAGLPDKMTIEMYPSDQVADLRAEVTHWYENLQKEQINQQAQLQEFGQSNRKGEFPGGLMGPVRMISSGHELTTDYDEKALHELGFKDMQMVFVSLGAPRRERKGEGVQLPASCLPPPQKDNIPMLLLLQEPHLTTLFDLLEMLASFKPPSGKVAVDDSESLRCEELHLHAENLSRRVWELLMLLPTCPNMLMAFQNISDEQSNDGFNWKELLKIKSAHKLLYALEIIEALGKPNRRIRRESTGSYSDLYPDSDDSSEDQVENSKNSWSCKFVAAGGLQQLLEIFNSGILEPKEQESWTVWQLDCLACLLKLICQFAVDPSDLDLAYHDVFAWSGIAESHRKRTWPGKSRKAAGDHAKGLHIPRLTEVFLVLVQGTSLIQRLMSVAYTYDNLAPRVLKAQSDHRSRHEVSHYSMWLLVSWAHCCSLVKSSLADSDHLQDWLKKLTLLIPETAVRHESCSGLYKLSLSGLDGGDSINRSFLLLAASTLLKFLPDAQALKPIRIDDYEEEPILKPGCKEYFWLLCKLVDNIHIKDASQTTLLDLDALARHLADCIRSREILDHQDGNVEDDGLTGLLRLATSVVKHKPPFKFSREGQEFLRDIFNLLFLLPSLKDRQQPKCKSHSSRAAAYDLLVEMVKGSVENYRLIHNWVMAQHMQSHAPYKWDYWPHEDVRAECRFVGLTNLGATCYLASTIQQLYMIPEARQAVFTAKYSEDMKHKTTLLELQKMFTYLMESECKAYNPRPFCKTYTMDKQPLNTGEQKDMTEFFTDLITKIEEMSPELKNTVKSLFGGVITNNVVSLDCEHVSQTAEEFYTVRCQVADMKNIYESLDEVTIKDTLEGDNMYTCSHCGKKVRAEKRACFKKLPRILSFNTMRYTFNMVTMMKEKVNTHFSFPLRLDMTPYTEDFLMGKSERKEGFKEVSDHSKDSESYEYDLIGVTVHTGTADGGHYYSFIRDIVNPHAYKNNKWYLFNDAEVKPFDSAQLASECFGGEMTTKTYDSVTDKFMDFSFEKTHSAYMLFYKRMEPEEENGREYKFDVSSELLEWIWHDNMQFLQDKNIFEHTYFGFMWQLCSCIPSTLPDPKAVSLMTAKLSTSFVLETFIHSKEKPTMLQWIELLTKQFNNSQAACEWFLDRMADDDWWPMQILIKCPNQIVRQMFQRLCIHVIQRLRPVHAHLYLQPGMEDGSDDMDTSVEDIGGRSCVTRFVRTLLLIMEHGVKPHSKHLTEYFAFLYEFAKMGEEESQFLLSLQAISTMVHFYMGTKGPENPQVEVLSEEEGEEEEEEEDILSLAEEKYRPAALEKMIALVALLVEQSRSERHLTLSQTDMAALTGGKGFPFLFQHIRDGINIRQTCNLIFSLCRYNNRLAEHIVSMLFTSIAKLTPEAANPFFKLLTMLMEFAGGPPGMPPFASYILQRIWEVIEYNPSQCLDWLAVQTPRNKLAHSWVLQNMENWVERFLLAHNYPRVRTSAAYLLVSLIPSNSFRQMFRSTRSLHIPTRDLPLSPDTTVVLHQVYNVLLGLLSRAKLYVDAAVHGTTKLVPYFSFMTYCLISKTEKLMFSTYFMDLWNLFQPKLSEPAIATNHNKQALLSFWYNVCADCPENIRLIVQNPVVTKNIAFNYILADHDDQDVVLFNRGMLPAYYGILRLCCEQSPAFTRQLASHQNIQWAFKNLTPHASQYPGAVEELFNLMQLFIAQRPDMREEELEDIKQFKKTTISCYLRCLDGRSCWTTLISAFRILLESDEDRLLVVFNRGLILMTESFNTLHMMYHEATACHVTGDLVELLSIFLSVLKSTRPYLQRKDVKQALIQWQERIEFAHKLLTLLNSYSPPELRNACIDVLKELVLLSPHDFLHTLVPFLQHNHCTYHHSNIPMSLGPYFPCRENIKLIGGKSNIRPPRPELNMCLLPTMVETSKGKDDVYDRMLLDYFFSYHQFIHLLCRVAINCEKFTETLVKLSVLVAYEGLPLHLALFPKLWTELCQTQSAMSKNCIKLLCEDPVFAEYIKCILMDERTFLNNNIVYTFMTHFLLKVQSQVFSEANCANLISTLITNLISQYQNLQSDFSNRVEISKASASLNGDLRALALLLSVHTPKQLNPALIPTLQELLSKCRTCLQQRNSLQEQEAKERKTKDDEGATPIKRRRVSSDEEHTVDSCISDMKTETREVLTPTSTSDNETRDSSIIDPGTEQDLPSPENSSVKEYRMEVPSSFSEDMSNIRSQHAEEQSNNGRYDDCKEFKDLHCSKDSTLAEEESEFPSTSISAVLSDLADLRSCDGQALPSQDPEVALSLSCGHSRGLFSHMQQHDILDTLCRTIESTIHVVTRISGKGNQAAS

O=C(CCl)NCc1ccc(Cl)cc1
inactive: USP34 -0.211 | USP36 0.0776 | USP38 -0.0243 | USP39 -0.155 | USP4 0.0847
